Most compounds without a hit are left out; they make up all but 3.6% or so of the library.
D1 potentiator – human D1 dopamine receptor positive modulation | P21728 | HEK293 TREx D1 cells, calcium flux, dopamine EC20 potentiation | potentiation, % at 10 µM | 0.036% of 360,000 active | AID 504651; in the data active = potentiation above about 30%; also: 0% is about no effect
LDHA block – inhibitors of human lactate dehydrogenase A | purified LDHA, NADH/diaphorase-resazurin fluorescence; active compounds read low | activity change, % (values are at about 110 or 230 µM) | 0.15% of 480,000 active | AID 1347041; in the data active = activity change below about -30%;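 also: plate controls were DMSO wells for no effect and wells without enzyme for full effect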
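Enzyme activity of human lactate dehydrogenase 5 (2 nM; 0.06 mM NADH, 0.2 mM pyruvate, 5 min, RT) is measured via a resazurin/diaphorase fluorescence readout of residual NADH.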
D1 agonist – human D1 receptor agonism; P21728; HEK293 T-REx D1 cells, calcium flux, agonist mode; activation, % at 2 µM; 1% of 360,000 active; AID 504660; also: 0% is about no effect
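Agonism was scored from calcium flux recorded over 180 s (1 read/s) after pintool compound addition, following a 10-cycle baseline. Cells were inducible force-coupled HEK293 TREx D1, plated overnight at 30 C and loaded with no-wash calcium dye.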
TRHR enhancer – allosteric enhancers of human TRH receptor; P34981; TRHR cells, fluo-8 calcium fluorescence, EC20 TRH enhancement; enhancement, % at 2 µM; 0.66% of 360,000 active; AID 493056; in the data active = enhancement above about 30%; also: 0% is about no effect
Target sequence (P34981 whole entry, looked up): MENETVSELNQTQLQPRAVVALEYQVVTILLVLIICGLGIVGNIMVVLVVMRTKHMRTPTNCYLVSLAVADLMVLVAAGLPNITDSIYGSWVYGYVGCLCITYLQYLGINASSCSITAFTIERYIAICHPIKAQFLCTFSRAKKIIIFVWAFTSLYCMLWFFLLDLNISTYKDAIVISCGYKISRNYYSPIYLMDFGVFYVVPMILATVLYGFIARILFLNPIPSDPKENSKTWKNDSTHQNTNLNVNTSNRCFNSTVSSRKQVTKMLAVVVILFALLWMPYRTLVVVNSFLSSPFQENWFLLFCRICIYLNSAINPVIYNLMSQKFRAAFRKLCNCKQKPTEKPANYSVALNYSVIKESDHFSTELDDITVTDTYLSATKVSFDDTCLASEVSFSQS
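TRHR-expressing cells loaded with fluo-8 calcium dye were read kinetically (ex 480/em 530) during compound addition, then stimulated with an EC20 of TRH (10 nM final). Enhancement of the Gq-mediated intracellular calcium response was scored.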
TRHR ag – TRH receptor (human) agonism | TRHR cells, calcium flux fluo-8, FDSS agonist mode | activation, % at 2 µM | 0.18% of 360,000 active | AID 493084; also: 0% is about no effect
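In this calcium-flux screen, cells bearing human TRHR are dye-loaded with fluo-8, baselined for 10 cycles, then exposed to library compounds; positive kinetic calcium responses during the agonist phase mark hits, with TRH as control.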
D1 antag – antagonists of human D1 dopamine receptor; HEK293 TREx D1 cells, calcium flux, dopamine EC80; active compounds read low; P21728; activity change, negative = inhibition, % at 10 µM; AID 504652; 3.2% of 360,000 active; in the data active = activity change below about -30%; also: % is scaled to controls: 0 for no effect and ±100 for the full control effect
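Compound effects on dopamine-evoked calcium signalling were measured in tetracycline-induced HEK293 Trex D1 cells. Dopamine at EC80 followed a 180 s compound pre-read, and fluorescence was tracked kinetically for 180 s more.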
Numbers without * were called inactive; . = no result given. Rule as the data show it, unless noted: active = activation above about 30%; inactive = the rest.

SMILES	D1 potentiator	LDHA block	D1 agonist	TRHR enhancer	TRHR ag	D1 antag
CCC1CCCCN1Cc1nc2c(c(=O)n(C)c(=O)n2C)n1CC(N)=O (stereo unspecified)	.	2	.	.	.	.
COCCN=C1N[C@@H](c2cccc(C(F)(F)F)c2)C(C(=O)OC)=C(C)N1Cc1ccccc1	-5	-9	32*	-4	5	0
Cc1ccnc(NC(=O)CCc2nc(C(C)(C)C)no2)c1	.	-14	.	.	.	.
COc1ccc(CCNC(=O)C2CCC(C(C)(C)C)CC2)cc1OC (stereo unspecified)	-15	1	5	8	0	-63*
CCCCNC(=S)N/N=C1\C(=O)c2cccc3cccc1c23	11	-5	2	-3	0	4
O=C(CSc1c2c(nc3ccccc13)CCC2)Nc1cccc(C(F)(F)F)c1	.	2	.	.	.	.
CCC(C)C(=O)NCc1cccc(COC(C)C)c1 (stereo unspecified)	.	0	.	.	.	.
O=c1ccn([C@H]2C[C@H](O)[C@@H](CO)O2)c(=O)[nH]1	.	-5	.	.	.	.
COc1cc(CNCCc2c[nH]c3ccccc23)cc(Cl)c1OCC(N)=O	-2	-1	12	2	3	-31*
CC(NC(=O)C1CC1)c1cccnc1 (stereo unspecified)	.	9	.	.	.	.
N#Cc1cccc(NC(=O)c2ccccc2Oc2ccccc2)c1	.	9	.	.	.	.
O=C(N/N=C/c1ccc(Br)cc1)c1ccc(Br)o1	-8	-32*	1	-6	0	4
CC(=O)c1sc(Nc2cccc(C)c2C)nc1C	.	0	.	.	.	.
Cc1nn(-c2ncc(C(F)(F)F)cc2Cl)c(=O)n1-c1ccc(F)cc1	-4	-7	1	-3	0	13
COc1ccc(N=C2NC(=O)S/C2=C\c2ccc(N(C)C)cc2)cc1	2	-4	67*	-5	17	-5
CCOC(=O)Cc1csc(NC(=O)c2cccc(OC)c2)n1	-6	-2	4	5	0	-12
O=c1oc2ccc(Br)cc2cc1S(=O)(=O)N1CCCCC1	.	2	.	.	.	.
Cn1c(NCCCCO)nc2c1c(=O)n(Cc1ccc(Cl)cc1)c(=O)n2C	2	-1	-2	11	-1	-33*
COc1ccc(Br)cc1CN1CCN(Cc2c[nH]c3ccccc23)CC1	-18	-17	38*	1	3	-15
NC(=O)NC(Cc1ccccc1)C(=O)Nc1ccc(S(N)(=O)=O)cc1 (stereo unspecified)	-1	-9	0	7	1	-76*
CCOC(=O)CCOC(=O)c1ccc(COc2ccc3ccccc3c2)o1	.	21	.	.	.	.
Cn1c(=O)c2nc(SCC(=O)Nc3ccc(F)c(F)c3)n(C)c2n(C)c1=O	.	0	.	.	.	.
CC(C)Cn1c(CN2C(=O)c3ccccc3C2=O)nc2ccccc2c1=O	-2	-2	1	30*	0	-2
CC(C)(C)c1ccc(OCC(=O)NC(Cc2c[nH]c3ccccc23)C(=O)O)cc1 (stereo unspecified)	-1	-1	49*	-5	1	13
Cc1cc(SCC(=O)N(C)C)nc2c(C)cccc12	.	-2	.	.	.	.
SMILES	D1 potentiator	LDHA block	D1 agonist	TRHR enhancer	TRHR ag	D1 antag
C/C(=C\COc1cc(=O)[nH]c2ccccc12)CCC(O)C(C)(C)O (stereo unspecified)	0	-9	-1	32*	0	4
COc1cc(NC(=O)c2c(C)nn(-c3ccc(F)cc3)c2-n2cccc2)cc(OC)c1	-1	-4	5	9	42*	0
COc1ccc(C(=O)/C=C/c2cc(OC)c(O)c(OC)c2)c(F)c1	-4	10	52*	6	-2	-5
O=C1NC(=O)/C(=C/c2ccc(-c3cc(C(=O)O)ccc3Cl)o2)S1	0	-6	0	-14	0	-45*
COc1ccccc1NC(=O)C(C)N(C)CC(=O)Nc1cccc2ccccc12 (stereo unspecified)	.	3	.	.	.	.
Cc1cc(C)n(CC(O)COc2ccc(C(C)C)c(C)c2)n1 (stereo unspecified)	3	2	5	34*	-3	11
